We go through nine molecules from PubChem BioAssay (EPA / NIEHS).

Records with an inconclusive call do not appear. Active and inactive are the calls of the source. The calls were made as follows: active = hit-call score of the fitted dose curve at least 0.9, where 1 is the maximum; inconclusive = response in the unintended direction; inactive = score below 0.9.

The test can be described thus: Tanguay_ZF_120hpf_SNOU_legacy: (Legacy) Oregon State University Tanguay Lab 120 Hour Post-fertilization zebrafish Assay for Snout Malformation (AID 2283637). The essentials:
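Dechorionated tropical 5D wild-type zebrafish embryos exposed statically from 6 to 120 hpf at 28C, one per well, in 0.64% DMSO. Snout malformation scored as present/absent by brightfield at 120 hpf; dead embryos not scored.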
Turning to `Cc1[nH]cnc1C[C@H]1CCc2c(C)c3ccccc3n2C1=O`, the molecule was called inactive. `CCCCCCc1ccc(O)cc1O`: the call was inactive. With `CC(=O)OC[C@H]1O[C@@](COC(C)=O)(O[C@H]2O[C@H](COC(C)=O)[C@@H](OC(C)=O)[C@H](OC(C)=O)[C@H]2OC(C)=O)[C@@H](OC(C)=O)[C@@H]1OC(C)=O`, the molecule was classed as inactive.

The term AC50 denotes the concentration giving half of the maximal activity seen. With `O=P(OC(CCl)CCl)(OC(CCl)CCl)OC(CCl)CCl`, the AC50 is 25.9 µM (active). The same measure, in the same setting: the value for `COc1ccc(-n2nc(C(F)F)cc2-c2ccc(S(C)=O)cc2)cc1` (centres undefined) was 40.4 µM (active).

As to `O=C(O)c1cc(N=Nc2ccc(S(=O)(=O)Nc3ccccn3)cc2)ccc1O`, the call was inactive. For `CC(C)c1cccc(C(C)C)c1N1C(=O)c2ccc(O)cc2C1=O`, the molecule was classed as inactive. Take `CC(=O)OCCC(C)C`: the result was inactive.

As to `O=C(O)c1cccc(N(Cc2cccnc2)c2ccc(OC(F)F)c(OC(F)F)c2)c1`, the result was inactive.
